Results taken from the supplement of paper PMC3334620.
In all, about 33,000 sequences were measured (“E-score (-0.5 to 0.5)”: median about -0.0034, highest 2% from about 0.25 on). The full list was thinned out, with the highest values kept by preference.

target: T1, Yap3 (UniProt P38749); assay: PBM E-score (8-mer binding enrichment) (E-score (-0.5 to 0.5)); higher = stronger / more preferred TF binding; settings: protein concentration: 100 nM; construct: GST-full length
T1 sequence: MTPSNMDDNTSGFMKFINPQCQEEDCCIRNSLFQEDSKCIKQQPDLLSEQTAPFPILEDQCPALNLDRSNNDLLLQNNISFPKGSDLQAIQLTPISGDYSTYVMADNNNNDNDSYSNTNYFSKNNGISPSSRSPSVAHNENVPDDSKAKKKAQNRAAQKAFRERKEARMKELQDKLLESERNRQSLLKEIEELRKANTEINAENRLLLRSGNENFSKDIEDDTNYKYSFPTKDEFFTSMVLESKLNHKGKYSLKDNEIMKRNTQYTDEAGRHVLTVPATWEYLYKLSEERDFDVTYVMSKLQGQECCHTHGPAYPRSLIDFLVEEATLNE
Description: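 Universal 'all 10-mer' protein binding microarrays (Agilent AMADID 015681) probed with GST-tagged S. cerevisiae TFs (full-length or DBD) made by in vitro transcription/translation (PURExpress), about 100-200 nM. Bound TF was detected with fluorescent anti-GST. Each ungapped 8-mer (which stands for itself and its reverse complement) is scored by the PBM enrichment score (E-score), a modified Wilcoxon-Mann-Whitney statistic from -0.5 to +0.5, computed with the Universal PBM Analysis Suite. Scale: above 0.35 generally sequence-specific binding.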

Sequence | PBM E-score
AATAATGA | 0.0556
AATAAAGT | 0.262
CCAATTAA | 0.0782
GAAATGCC | 0.0869
CGTGGATA | -0.0137
TAGTAAGA | 0.227
ACAATCCG | 0.116
ATAAAGTA | 0.286
ATTTAGCC | 0.0798
CTCTAATC | -0.0693
AATTTACT | 0.271
ATCATATC | 0.193
ACGAACTC | 0.0654
CGGGGTAC | -0.251
CAACAGAA | -0.0742
AACATAAG | 0.308
CTTATTAC | 0.251
TAATATGA | 0.297
ATTAATAA | 0.405
TAATAACA | 0.189
CAGACAAA | 0.126
AACAAAAG | 0.164
ATTTGACG | 0.138
GGTCCCAA | -0.151
CAACGGTG | -0.243
GTAGCGTA | 0.0978

Sequence | PBM E-score
ATGCGAAA | 0.13
ATCTATAA | 0.0384
ATGAAATA | 0.288
ATTTTCCG | 0.325
CAAAATAA | 0.296
GGCACTAA | 0.107
GAAAAAAA | 0.287
CCCGACCG | -0.3
CGGTTACC | -0.159
CAGGTTAC | 0.0255
GTTATAAC | 0.162
AATTTATC | 0.325
CACGCCAA | -0.0782
GGAAAGCA | 0.018
GACTAATA | 0.326
ATGTGCAA | 0.059
GACCAGAA | -0.00826
ACCCAAAC | 0.0961
GAGGCCAC | -0.223
ATTTAGTA | 0.289
ATATACAC | 0.171
TCGGGGAA | 0.0864
ATTATCGC | 0.304
CCAATGAG | -0.0674
ATCACGTA | 0.311
TACAAATA | 0.299

Sequence | PBM E-score
ACAACGCG | 0.0663
ACCTCTCT | -0.175
AGGAAGAT | 0.13
CAAGAACA | -0.0451
AAGTCATC | -0.0947
CCAGCACG | -0.128
AATAGAAC | 0.16
ATTAACAG | 0.0676
ATGTGAAA | 0.134
GAATTTCC | 0.277
CTCCTCCC | -0.358
AATACACA | 0.131
TTAAATAA | 0.155
AAAGATGA | 0.144
AAGAATAT | 0.0717
CAGTTTGC | 0.124
TAGGTCAA | 0.0932
ATTACACC | 0.215
AGCTTGCG | -0.219
CATAATAG | 0.189
AGAATTTG | 0.107
AGAGATAA | 0.169
TAACTAAA | 0.165
GGTAAATA | 0.111
ACCTAGAC | -0.229
ACATTAAA | 0.229

Sequence | PBM E-score
AATATGGC | 0.0119
ATATGATG | 0.171
GCTCCAGC | -0.037
AATGTGAA | 0.255
GAACCCGA | -0.121
CATCCTAG | -0.0476
CATTACAA | 0.28
AAGATAAC | 0.111
ACATATTA | 0.305
AATGATAC | 0.264
ATTTTTTA | 0.255
TAAATATA | 0.297
GAATAAGA | 0.109
ATTGTATG | 0.151
GGGATCGA | -0.124
GATTTGGA | -0.0207
CTGCCCTA | -0.132
GATAGATA | 0.0286
CCACCAAC | 0.0331
GTATCTGA | 0.133
ATATAAAA | 0.249
AGTATTTA | 0.16
AAGATACT | -0.0357
TATTACAA | 0.209
CTACTCTA | 0.148
TACTACTA | 0.223

Sequence | PBM E-score
AATAAAGG | -0.0245
ATTAGTTA | 0.291
CCGATCAG | -0.00295
AGAATTTC | -0.00706
GGTCCACC | -0.329
AAAAATAA | 0.25
AACATACT | 0.012
CTGTGGCC | -0.361
CCAGGGAA | -0.188
AACGGTCG | 0.105
CACATTAG | -0.0914
ACAACAGC | 0.0808
ATTAAGGC | 0.0716
ATTGTTAC | 0.288
GCCAGTAA | -0.206
CTATTATA | 0.145
CATTTCAA | 0.265
GGCGAAAC | 0.0862
AAGCCTGG | -0.0378
ACATTAGT | 0.0888
CACTACTG | 0.0352
GAAAAAAC | 0.255
AATCAATT | 0.256
TAAAAATA | 0.26
AGTAGATC | -0.0265
CGGAGCAG | -0.191

Sequence | PBM E-score
AGAGATCA | 0.0988
TAGAGCAA | -0.0378
CCGCCTGC | -0.278
CTAATACA | 0.25
TATTTCGA | 0.293
CATTTATC | 0.198
ACATATAA | 0.29
ACCGCTGG | -0.16
AATGTGAC | 0.145
CTTACTCA | 0.164
ACCATATC | 0.0587
GCGTGGCC | -0.3
ACAAATTG | 0.173
ATAATACA | 0.357
CCGCTGTA | 0.117
CCACCATC | -0.238
GAAATACC | 0.0809
CGTGTGTA | 0.172
CCCCAACA | -0.111
GAACATAA | 0.134
ATGGTATG | 0.00998
AGTGGCCG | -0.119
CATTAAGA | 0.0516
CCGAGAGG | -0.18
CATTATTA | 0.334
ACCCTTCT | -0.142

Sequence | PBM E-score
GCGTCCCA | -0.121
AGACAATG | 0.0142
AGGTGCCG | -0.101
CTTCATTA | 0.242
ACTTACGC | 0.122
CTAATCAA | 0.219
ACATTGTG | 0.0748
AGACTTCC | -0.161
CCATCTTA | 0.00932
CTGCGATC | -0.0633
AGAACAAG | 0.205
AGTAAATC | 0.159
AACAGGCC | -0.258
AAGTAAAG | 0.103
AGCTCTAG | -0.0862
CTTAGTCC | -0.0515
GATTTTAC | 0.161
ATGAATGC | 0.0737
AGAGGTAA | -0.0121
CTAATTCA | 0.112
AAAGTGTC | -0.0685
